Reference: PubChem BioAssay (NCI)
About 83,000 compounds went through this panel and 20% of them were active in at least one assay; those are over-represented in the sample as a whole.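 96-well plates, one dose, 48 hours. Percent growth reported; active if below 10.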 Values without a mark were called inactive. Activity calls are given as the source filed them.

These compounds were tested on NCI-H23 lung (assay: NCI-60 one-dose screen, 48 h (100 = growth as untreated, 0 = no growth, -100 = all killed)). Conditions: 10 µM unless noted.

SMILES | growth
O=C1C=Cc2ncccc2C1=O | 70%
COc1cc2c(cc1OC)C(=O)/C(=C/c1cc(-c3ccc4c(c3)OCO4)n[nH]1)C2 | 22.4%
CCN(CC)CCCCCCNc1ccnc2cc(Cl)ccc12 | 83.4%
COC(c1ccccc1)(c1ccccc1)c1ccccc1 | 95.4%
CC(CNc1nc(Nc2ccc(Cl)c(Cl)c2)nc(C(Cl)(Cl)Cl)n1)N(C)C (stereo not given) | 14.2%
COc1cccc2c1C(=O)c1c(O)c3c(c(O)c1C2=O)C[C@@](O)(C(=O)CO)C[C@@H]3OC1C[C@H](N)[C@H](O)[C@H](C)O1 (stereo not given in full) | -33.5% (active)
NC(=O)[C@@H]1CC2CCC1C2 (stereo not given in full) | 113%
COc1cc2[nH]c(C(=O)c3cc(OC)c(OC)c(OC)c3)c(N)c2cc1C#CCO | 35.7%
CN(C)c1ccc(N=C2C=CC(=O)C=C2)cc1 | 84.5%
COc1ccc(C(=O)c2cc(OC)c(OC)c(OC)c2)cc1/C=C/C(=O)c1cc(OC)c(OC)c(OC)c1 | 79.9%
Nc1c(C(=O)Nc2cccc(Br)c2)sc2nc3c(cc12)C(=O)CCC3 | 34%
O=C1NC(=Nc2ccc(S(=O)(=O)Nc3nccs3)cc2)S/C1=C\c1coc2ccccc2c1=O | 100%
COc1ccc(C(=O)/C=C/c2cc(-c3cc(OC)c(OC)c(OC)c3)n[nH]2)cc1OC | 71.2%
COc1cc2[nH]c(C(=O)c3cc(OC)c(OC)c(OC)c3)c(N)c2cc1C#CC1CC1 | 50.3%
O=C(NC1=CC(=O)c2ccccc2C1=O)c1ccccc1 | 18.7%
